Assay results taken from the supplement of paper PMC12632987.

Molecular target: GABARAPL2, P60520
Assay: median log2 fold change of GCK-ALFA target abundance (FLAG IP / Myc IP barcode read proportion) (log2 ratio); each designed protein is fused to an ALFA-tag nanobody in HEK293 cells to bring the named protein to FLAG-tagged glucokinase (GCK); Myc marks an untargeted standard; higher = target protein stabilised (more abundant)
Conditions: target protein: 3xFLAG-MCP-GCK-ALFA reporter; HEK293 landing pad (RPLP)
Outline: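 HEK293 landing-pad cells received a recombined binder library fused to the ALFA nanobody and were induced with 2 μg mL^−1 doxycycline, then transfected with a plasmid encoding a FLAG-tagged target and a Myc-tagged standard. Lysates were collected after 48 h for anti-FLAG and anti-Myc immunoprecipitation, and the circular RNA barcodes were reverse transcribed, amplified and sequenced. Target abundance for each binder is the median log2 ratio of FLAG to Myc barcode read proportions. Barcodes had to reach a proportion of at least 10^−7 in both replicates, each binder needed at least 3 barcodes per replicate, a pseudocount of 10^−6 was applied, and the two replicates were pooled.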

GABARAPL2, P60520, sequence (P60520 whole entry, the tested form may be a part): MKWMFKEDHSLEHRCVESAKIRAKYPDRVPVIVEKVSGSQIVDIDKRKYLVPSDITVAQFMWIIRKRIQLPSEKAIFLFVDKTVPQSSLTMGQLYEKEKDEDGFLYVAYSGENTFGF

Binder	median log2 fold change
GBRAPL2_128_7286 (protein) MKLVEIDIDIKNKEEYELAKAVLDDIAKNSSPKVAKLADAAKDMAEEAAKEGYKEKVTVADILTDEEAEELKKLLEELKEKYGKEKVEKVIKLTVDDLPP	-0.551
GBRAPL2_128_7287 (protein) MKLVTIDITIENEEEYELAEKVLEELARRGSPAVADLADAALDMVRSAKEDGYNENVAVTDILSPEDAAELKALLEELAKEYGEEKVNRIIKLEVDDIPP	-0.633
GBRAPL2_128_7278 (protein) MKLVEIDIDIKNEEEYELAKKVLKRIAEEGSPEVSKLADAALDLVEENKEEGFKYSRTVVDILSEEDAEELKELFEKLAEEYGKEKVEKVIKLEIDDIPP	0.112
GBRAPL2_128_7275 (protein) MKIVEIDVDIKNEEQYNLALEILDEIAENSSPAVADLADAAKDLAESSKERGFDENVTAVDVLSEEDAEELRRIYEEIAEKLGREKVESVVRLEISDLEP	-0.585
GBRAPL2_128_7285 (protein) MKLVTIDIKVENEEEYELAKKVLDEIAEEGSPAVAKLADAARDMLESEKEEGFKDGVSVADILSDEEAEELKELYEKLAEKYGKEKVNKIIELTVDDLPP	-0.134
GBRAPL2_128_7281 (protein) MKLVTIDIDVENEEEYELVKKVLDEIIEKGSPEVADLADAAKDMLEESKKEGFKEKVSVADILSDEEAEELKKLFEELAKKYGEEKVNKHIELEIDDLPP	-0.33
GBRAPL2_128_7283 (protein) MKLVEIDITVKNEEEYKLAKEVLKEIAEKGSPAVAKLADAALDMLESEKEEGFKDGVTVADILTEEEAEELKKLYEELAKKYGEEKVKKIIELTVDDIPP	-0.458
GBRAPL2_128_7282 (protein) MKLVTIDVTVENEEEYNLAVEVFDEIIEEGSEKVADLADAAKDMLESSKENGYKENVSVADILSDEDAEELRELFEELAKKYGEEKVKKIIELTIDDLPP	-0.381
GBRAPL2_128_7273 (protein) MYLVEIDIDVKDEESYNLAVEILDEIAKNSSEKVKDLAEAARDMAEIAYENGFDEKVVVVDIVSEEEAEELKKIYEEIKKKKGEEKVNSVVELEIDEVEP	-0.586
GBRAPL2_128_7279 (protein) MKIVEIDIDVENEEEYKLAKEVLEKIAEEGSPEVAKLADAALDLVEENEEDGFDEKFTAVDILSEEDAEELKELFEELAEKLGKEKVEKVIKLEIDDIPP	-0.539
GBRAPL2_128_7288 (protein) MKLVTLDVDVEDEEEYELALEVLTRLAERGSPAVARLADAARDMVEEAKEEGYDEEVAVTDILSEEDAEELRALYEELAAELGAERVSRVIRLEVDDLPP	-0.203
GBRAPL2_128_7274 (protein) MKIVEIDIDIKNEEQYELALEVLDRIAANSSPAVADLADAARDLAESAKEEGFDENVSAVDVLSDEDAAELQAIYDEIAAELGEEKVNSVVKLTIDPLEP	-0.506
GBRAPL2_128_7276 (protein) KKIVSIDVDLKDEESYELALKILEEIAEKSSPKVKELAEAAKDLAEAAKEEGFGETVTAVDILSDEEVEELKKIYAEIKKKYGEEKVNSVVKIEIDELKP	-0.258
GBRAPL2_128_7289 (protein) MKLVTLDIDIENEEEFKLAKKVLEELAKKGSPAVADLANAALDMVEEAEKDGYNEKVSVADILSEEDAEELKKLLEELAKKYGEEKVKKIIKLEIDELPP	-0.0985
GBRAPL2_128_7280 (protein) MKLVEISVTVENEEEYELAKKVLTEIAEKGSPEVAKLADAALDLVESNKEDGFDEAVVAVDILSEEDAEELKELYEELAEKYGKEKVEKVIQVEVDDIPP	-0.794
GBRAPL2_128_7284 (protein) MKLVEIDITVKNEEEYELVLKVLTEIAERGSPAVAKLADAAKDMVEEEKKEGFKDGVTVADVLSDEDAAELKALYEELAEKYGKEKVNKHIKLTVDDLPP	-0.0335
